# Data: the supplement of paper PMC6555819
# Tests used:
# Assay in all cases: PBM binding z-score (relative to random genomic background probes); higher = stronger binding; sequences stand for … in GC…GCGATTGACAGCGTAGAATGAAGG
# [1] = test system: FXR:RXRa (NR concentration 270 nM, RXRa partner concentration 90 nM)
# Procedure, shortened: (§1)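 Binding z-scores take random background probes as their reference. They come from custom Agilent 4×180K protein-binding microarrays incubated 1 h with ligand-free nuclear receptor dimers, with antibodies against each partner (one per run) detecting binding. Scanned fluorescence was regression-normalized.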
# [2] = test system: LXRa:RXRa (NR concentration 270 nM, RXRa partner concentration 90 nM)
# Procedure, shortened: as §1
# [3] = test system: LXRa homodimer (NR concentration 270 nM)
# Procedure, shortened: as §1
# [4] = test system: LXRb:RXRa (NR concentration 270 nM, RXRa partner concentration 90 nM)
# Procedure, shortened: as §1
# [5] = test system: LXRb homodimer (NR concentration 270 nM)
# Procedure, shortened: as §1
# [6] = test system: PPARa:RXRa (NR concentration 270 nM, RXRa partner concentration 90 nM)
# Procedure, shortened: as §1
# [7] = test system: PPARg:RXRa (NR concentration 180 nM, RXRa partner concentration 90 nM)
# Procedure, shortened: as §1
# [8] = test system: PPARg:RXRa 270nM:90nM, anti-RXR (NR concentration 270 nM, RXRa partner concentration 90 nM)
# Procedure, shortened: as §1
# [9] = test system: PPARg:RXRa 30nM:10nM, anti-RXR (NR concentration 30 nM, RXRa partner concentration 10 nM)
# Procedure, shortened: as §1
# [10] = test system: PPARg:RXRa 90nM:30nM, anti-RXR (NR concentration 90 nM, RXRa partner concentration 30 nM)
# Procedure, shortened: as §1
Sequence,PBM binding z-score [1],PBM binding z-score [2],PBM binding z-score [3],PBM binding z-score [4],PBM binding z-score [5],PBM binding z-score [6],PBM binding z-score [7],PBM binding z-score [8],PBM binding z-score [9],PBM binding z-score [10]
CTACCAAGGCGAACAAGGTCGTTGATTACTATTC,0.285,0.164,0.0479,0.521,-0.798,0.658,0.0767,0.292,-0.118,-0.247
CCTACTGGGCCACAAAAGGTCATTGATTCAGTGA,3.28,5.83,5.25,4.37,0.347,4.79,4.35,4.41,1.88,3.74
CCTACTGGGCCACGAAAGATCATTGATTCAGTGA,-0.333,-0.132,-0.275,-0.437,-0.666,0.946,1.67,1.31,0.112,0.519
CGTCCAAGGTCAGCACGTCAGTGAAAGCGACGTG,5.32,3.11,-0.0642,2.37,-0.16,4.23,2.38,2.91,0.448,1.36
TATACAGGGTCAGAGGCCAGAGTACGAATGTCGA,4.14,3.96,0.791,2.95,1.8,4.29,5.34,5.19,3.23,4.52
CGAACGAGGGCATGAGTTTATAGCAAATGCCGAT,0.448,0.306,-0.244,0.294,-1.03,1.43,1.45,1.38,0.138,0.962
CGTCAACGTTCAAGGTAACGTAACAGAAAGCAGC,-0.152,-0.339,-0.374,-0.129,-0.566,-0.0131,0.721,-0.237,-0.128,-0.193
TAGCCTAGGTCATTCAGGGGCCCGTATAGAAAGC,4.76,3.93,0.791,2.54,0.963,3.52,1.99,2.34,0.359,1.44
CATACAAGGTCAGCTAGGCCAGAGTAGGGACGGC,5.48,4.64,0.878,2.65,0.921,4.45,3.65,3.36,0.947,2.45
ATCGAAAGGTCGACGTGAGTATAGAGAAAGGGAA,3.97,3.07,-0.0365,2.39,0.422,4.06,2.45,2.9,1.04,2.13
TCTTGTAGATCAACAGGAGGTTAAGAGAGATCGA,-0.193,1.14,-0.121,0.527,-0.544,1.3,0.126,1.38,2.38,1.73
CCTACTGGGCCAAGGTCATTAATCAGTCAAAGCA,2.47,2.57,1.18,2.82,-0.0551,3.71,3.45,4.19,1.47,3.23
CAGACTAGGTCACGAAAGGTCAAAGTCGAATGAC,7.54,8.31,7.86,7.34,2.45,6.6,9.66,7.89,5.88,7.73
TCAGACAGGTGATGGTAACTCAGGTACGCAGTCG,0.415,0.602,0.0587,0.648,-0.117,1.16,0.601,1.7,3.35,2.55
GCTGCTAGGTCAGGTTGCTCAGCTAACGGGTACG,1.19,0.603,-0.362,0.238,-0.468,1.3,0.32,1.06,-0.602,0.106
TCATATAGGTAAAGGTGAAATTCGAACGATATGA,0.843,1.08,-0.192,1.14,0.15,3.13,4.11,4.26,4.22,4.3
CGTCGAAGGTCAGAGAGGTCAGTGAATGCCGAGT,6.25,5.11,3.28,4.34,0.365,4.79,3.57,4.39,1.28,3.06
CAAACTAGGTCATAGGTCAAAGTCGAGCCAACCA,7.12,5.85,3.78,5.36,1.14,7.84,12.8,10.5,11.6,12
GCTCGGAGGACAAGGTCAGCGCTTTGTCCGTAGA,2.42,2.15,-0.539,1.88,-0.677,2.94,0.785,2.1,-0.477,0.958

Sequence,PBM binding z-score [1],PBM binding z-score [2],PBM binding z-score [3],PBM binding z-score [4],PBM binding z-score [5],PBM binding z-score [6],PBM binding z-score [7],PBM binding z-score [8],PBM binding z-score [9],PBM binding z-score [10]
CAAACTAGGTCACGAAAGGTAAAAGTCGAATGAC,5.18,4.51,0.678,3,0.18,5.71,9.74,7.96,6.05,7.49
CCTACTGGTCCATTCAGAGGTCATTGATCATATG,2.73,4.6,7.06,3.9,1.12,3.32,0.652,1.92,0.224,1.05
GGAACGAGGGCATTCGGGTTGATAGCATGGCGAT,1.28,1.22,-0.291,0.287,-0.152,1.74,0.887,0.703,-0.367,0.323
GATACAGGGTCCAGGCCAGAGTACGCGTATTGAT,-0.251,-0.534,-0.485,-0.738,-0.692,-0.292,0.664,-0.347,-0.488,-0.478
TGATTGAGGTTAAAGATCAGGGAACGTGGCGTCG,3.41,2.42,0.0848,1.85,0.589,4.47,5.23,5.82,4.22,5.94
GGAACGAGGGCAAAGTTGATTGCATCTGTCGACG,1.25,0.976,-0.336,0.888,-0.546,3.9,6.23,6.84,5.63,6.92
CTACCAAGTTGAACAAGGTCGTTGATTACTATTC,1.16,1.41,0.853,1.91,0.134,1.73,0.0728,0.171,0.12,0.362
CGTCCAAGGTCAACGTCAGTGAAAGAGACTCGAA,7.13,5.39,0.128,4.19,0.597,5.64,5.37,5.51,1.61,4.17
GCTTACCGGTCAAAGGTTATAGCATGAATAGAAT,4.43,4.56,1.49,3.6,0.218,5.47,8.77,7.56,6.87,8.38
AGTCAAACTTCACTAGGTAACGTAAGATTCAGCT,-0.0326,-0.0348,-0.0758,0.0812,0.248,0.271,0.504,0.268,0.187,0.101
TAGCCTAAGTCATTGGGCCAGTATAGTACGCATC,-0.205,-0.421,-0.659,-0.39,-0.339,-0.181,0.256,-0.24,-0.281,-0.391
AGAACGAGGGCAATGAGTTGGTAGCACGGGTGGC,0.301,0.0909,-0.759,-0.443,-0.642,1.18,0.956,0.772,-0.238,0.196
CCTCGGAGGACAACAGGAGGACAGAGCTGCCAGA,0.107,0.0624,-0.1,-0.555,-1.29,-0.58,0.442,-0.396,-0.625,-0.907
CAAACTGGGTCACAGAGGTCAAAGTCCGTGCGTA,6.46,6.47,6.04,5.99,1.68,6.5,9.86,7.93,6.54,8.19
AGAACGAGGGCACGCTGAGTTAATAGCAGAGTAG,0.956,0.697,-0.612,0.378,-1.03,1.99,2.22,1.65,0.0968,1.08
TCTTGTAGATCAGCAGGATAAGAAAGCTGGCCAA,-0.292,-0.433,-0.526,-0.411,-0.635,0.0173,-0.182,1.01,2.37,1.45
TCATATAGCTAAAAGGTGAAAGTCGGTGTGGTAA,0.855,1.02,0.0787,1.2,-0.577,2.26,0.863,2.94,3.25,3.08
ATGGAAAGGTCGAAGGTGAGTATACCCACCCGAA,4.22,3.27,0.0491,2.82,0.401,4.71,4.84,5.14,2.3,4.32
AGAATGCGGTTATACGTAGATCAGGGAAGAAAGT,-0.295,0.056,-0.263,-0.408,-0.59,-0.235,0.152,-0.304,-0.0964,-0.139
